Results published in PubChem BioAssay (EPA / NIEHS).
Calls of active or inactive are those of the source. Rule for the calls: active = hit-call score of the fitted dose curve at least 0.9, where 1 is the maximum; inactive = score below 0.9.

Key:
[1] = APR_HepG2_P-H2AX_72hr: Apredica 72-hour HepG2 Assay for H2AX Phosphorylation (AID 2282916); conditions: imaging, actives raise or lower the signal;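 note: phospho-histone H2A.x immunostain intensity per cell marking DNA damage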
Method in brief: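 Following 72 hr treatment with 0.39–200 uM compound, HepG2 cells were formaldehyde-fixed, permeabilized and stained for phospho-H2A.x; signal was measured by high-content imaging and fitted bidirectionally against DMSO controls.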

[2] = APR_HepG2_MitoMembPot_72hr: Apredica 72-hour HepG2 Assay for Mitochondrial Membrane Potential (AID 2282917); conditions: imaging, actives raise or lower the signal
Method in brief: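 Membrane potential read by MitoTracker Red CMXRos (250 nM, 30 min, pre-fixation) fluorescence imaging of HepG2 after 72 hr exposure. Ten concentrations, 0.39–200 uM, duplicate wells, 0.5% DMSO; fitted in both directions against DMSO baseline.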

[3] = APR_HepG2_MitoticArrest_72hr: Apredica 72-hour HepG2 Assay for Mitotic Arrest (AID 2282918); conditions: high-content imaging, actives raise or lower the signal
Method in brief: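 High-content imaging of fixed human HepG2 cells after 72 h compound exposure (0.39–200 uM, duplicates, 0.5% DMSO); mitotic arrest scored from phospho-histone H3 and nuclear Hoechst staining relative to DMSO.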

[4] = APR_HepG2_MicrotubuleCSK_72hr: Apredica 72-hour HepG2 Assay for Microtubule CSK Stabilty (AID 2282919); conditions: HepG2 microtubule cytoskeleton, high-content imaging, actives raise or lower the signal
Method in brief: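 Read-out is tubulin fluorescence intensity from high-content imaging of HepG2 cells, with nuclei identified by Hoechst 33342. Treatment lasts 72 h at 0.39–200 uM, and curves are fitted bidirectionally against the DMSO negative control.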

[5] = APR_HepG2_P-H2AX_24hr: Apredica 24-hour HepG2 Assay for H2AX Phosphorylation (AID 2282920); conditions: high-content imaging, actives raise or lower the signal
Method in brief: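 High-content imaging of phospho-histone H2A.x immunofluorescence, nuclei counterstained with Hoechst 33342, in fixed HepG2 cells. Compounds ran 0.39–200 uM in duplicate for 24 h, final DMSO 0.5%. Signal change fitted both directions against DMSO.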

[6] = APR_HepG2_StressKinase_72hr: Apredica 72-hour HepG2 Assay for Stress Kinase (AID 2282921); conditions: HepG2 stress kinase (phospho-c-Jun) imaging, actives raise or lower the signal
Method in brief: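 Fluorescence intensity of Cy3-tagged anti-phospho-c-Jun antibody, quantified per cell from Hoechst-defined nuclei across six images per well, served as the read-out following 72 h exposure (0.39–200 uM, 0.5% v/v DMSO).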

[7] = APR_HepG2_StressKinase_24hr: Apredica 24-hour HepG2 Assay for Stress Kinase (AID 2282922); conditions: HepG2 stress kinase (phospho-c-Jun) imaging, actives raise or lower the signal
Method in brief: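 HepG2, 24 hr dosing, 0.39–200 uM in duplicate, 0.5% DMSO; formaldehyde fix (3.7%), 0.5% Triton X-100; anti-phospho-c-Jun + Cy3 secondary, Hoechst counterstain; ArrayScan imaging; bidirectional curve fit vs DMSO baseline.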

[8] = APR_HepG2_p53Act_72hr: Apredica 72-hour HepG2 Assay for p53 Activation (AID 2282923); conditions: high-content imaging, actives raise or lower the signal;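 note: average cellular p53 protein immunofluorescence intensity in HepG2 cells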
Method in brief: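 HepG2 monolayers receive test compounds in duplicate at ten concentrations (0.39 through 200 uM) for 72 hr. They are then formaldehyde-fixed, antibody-labelled for p53, Hoechst-stained and imaged, with activity fitted bidirectionally versus DMSO.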

[9] = APR_HepG2_MitoMass_72hr: Apredica 72-hour HepG2 Assay for Mitochondrial Mass (AID 2282924); conditions: high-content imaging, actives raise or lower the signal;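 note: MitoTracker Red CMXRos stain intensity per cell imaged as mitochondrial mass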
Method in brief: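 HepG2, 72 hr cmpd, 10 conc 0.39–200 uM in dup, DMSO 0.5% v/v. MitoTracker Red CMXRos 250 nM 30 min pre-fix; formaldehyde 3.7% fix 30 min RT. HCS imaging, gain/loss fit vs DMSO.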

[10] = APR_HepG2_NuclearSize_72hr: Apredica 72-hour HepG2 Assay for Nuclear Size (AID 2282925); conditions: high-content imaging, actives raise or lower the signal
Method in brief: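 HepG2; cpd 0.39–200 uM, 10 conc, duplicate; 72 h; DMSO 0.5% v/v; fix 3.7% formaldehyde 30 min RT; Triton permeabilization; Hoechst 2 ug/mL; HCS imaging 20x; nuclear diameter; gain/loss fit vs DMSO.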

[11] = ATG_CRE_CIS: Attagene CIS-FACTORIAL HepG2 Assay for human cAMP Responsive Element (CRE) binding protein 3 (AID 2282926); conditions: HepG2 CRE cis-reporter, Attagene multiplexed mRNA; actives raise or lower the signal
Method in brief: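 Multiplexed transcription-unit reporters transfected into HepG2; 24 h dosing; RT-PCR/capillary electrophoresis fluorescence read-out; bidirectional fit vs DMSO.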

[12] = biological target: CCAAT/enhancer-binding protein beta (Homo sapiens) (UniProt P17676); test: ATG_C_EBP_CIS: Attagene CIS-FACTORIAL HepG2 Assay for human CCAAT/Enhancer Binding Protein (C/EBP) beta (AID 2282927); conditions: HepG2 Attagene cis-factorial transcription factor reporter; actives raise or lower the signal
Method in brief: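 Changes in reporter mRNA, rather than exogenous chimeric receptor activity, reflect native C/EBP signalling in transfected HepG2 cells dosed for 24 h; transcripts are detected by RT-PCR and capillary electrophoresis.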

[13] = ATG_DR4_LXR_CIS: Attagene CIS-FACTORIAL HepG2 Assay for human Liver X Receptor (LXR), DR4 submotif (AID 2282929); conditions: HepG2 Attagene DR4 cis-reporter, mRNA transcription; actives raise or lower the signal
Method in brief: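 The endpoint is DR4-element-driven reporter transcripts after 24 h chemical exposure of transfected HepG2 cells. These were measured via RT-PCR and capillary electrophoresis, and gain or loss of signal was fitted relative to DMSO controls.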

[14] = biological target: Aryl hydrocarbon receptor (Homo sapiens) (UniProt P35869); test: ATG_Ahr_CIS: Attagene CIS-FACTORIAL HepG2 Assay for human Aryl Hydrocarbon Receptor (Ahr) (AID 2282930); conditions: HepG2 AhR cis-factorial reporter transcription; actives raise or lower the signal
Method in brief: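 HepG2, transient MRTU (cis) transfection, 24 h exposure. RNA → cDNA → PCR → 6-FAM primer extension → HpaI 2 h 37 C → CE. Fit: bidirectional, DMSO baseline.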

[15] = ATG_AP_1_CIS: Attagene CIS-FACTORIAL HepG2 Assay for human Activator Protein 1 (AP-1) (AID 2282931); conditions: HepG2 Attagene cis-factorial AP-1 reporter mRNA; actives raise or lower the signal
Method in brief: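 Readout is reporter transcript level from endogenous transcription factor activity, quantified by RT-PCR with fluorescent primer extension and capillary electrophoresis. Transiently transfected HepG2 cells, 24 h exposure. Curves fitted both directions versus DMSO.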

[16] = ATG_AP_2_CIS: Attagene CIS-FACTORIAL HepG2 Assay for human Activator Protein 2 (AP-2) (AID 2282932); conditions: HepG2 AP-2 cis-reporter, Attagene transcription factor profiling; actives raise or lower the signal
Method in brief: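 Step one: transient transfection of HepG2 with reporter transcription units. Step two: 24 h chemical exposure. Step three: RNA extraction, RT-PCR, labelled fragment analysis by capillary electrophoresis; DMSO serves as baseline.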

[17] = ATG_BRE_CIS: Attagene CIS-FACTORIAL HepG2 Assay for human Bone Morphogenetic Protein (BMP) Response Element (BRE) (AID 2282933); conditions: HepG2 BMP response element reporter, Attagene transcription factor profiling; actives raise or lower the signal
Method in brief: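 Endogenous transcription factor activity at a BMP response element was monitored in transfected HepG2 cells 24 h after dosing. Fluorescent RT-PCR products were resolved by capillary electrophoresis, and activity was fitted in both directions versus DMSO.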

[18] = ATG_CMV_CIS: Attagene CIS-FACTORIAL HepG2 Assay for human CMV (Internal Marker) (AID 2282928); conditions: HepG2 CMV promoter reporter, transcription factor profiling; actives raise or lower the signal;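 note: endpoint acts as a background internal control marker rather than a target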
Method in brief: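 Endogenous transcription factor activity read in HepG2 via transfected cis-promoter reporter units. After 24 h dosing, reporter mRNA measured by RT-PCR/capillary electrophoresis; gain or loss of signal fit relative to DMSO.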

[19] = biological target: Retinoic acid receptor alpha (Homo sapiens) (UniProt P10276); test: ATG_DR5_RAR_CIS: Attagene CIS-FACTORIAL HepG2 Assay for human Retinoic Acid Receptor Alpha (RARE), DR5 submotif (AID 2282934); conditions: HepG2 Attagene cis-factorial RARE DR5 reporter, mRNA; actives raise or lower the signal
Method in brief: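 HepG2, transient cis-reporter transfection, 24 h exposure. mRNA readout: RT-PCR, FAM label, HpaI cut, capillary electrophoresis. DMSO baseline, gain/loss fitting.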

[20] = biological target: Transcription factor E2F1 (Homo sapiens) (UniProt Q01094); test: ATG_E2F_CIS: Attagene CIS-FACTORIAL HepG2 Assay for human E2F Transcription Factor 1 (AID 2282935); conditions: HepG2 Attagene cis-reporter, E2F reporter RNA transcripts; actives raise or lower the signal
Method in brief: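 Total RNA from 24 h-treated, reporter-transfected HepG2 cells undergoes DNase I treatment, oligo(dT) reverse transcription, PCR and 6-FAM primer extension before capillary electrophoresis.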

Measured: AC50

Sequence of Retinoic acid receptor alpha (Homo sapiens) (P10276 whole entry, looked up): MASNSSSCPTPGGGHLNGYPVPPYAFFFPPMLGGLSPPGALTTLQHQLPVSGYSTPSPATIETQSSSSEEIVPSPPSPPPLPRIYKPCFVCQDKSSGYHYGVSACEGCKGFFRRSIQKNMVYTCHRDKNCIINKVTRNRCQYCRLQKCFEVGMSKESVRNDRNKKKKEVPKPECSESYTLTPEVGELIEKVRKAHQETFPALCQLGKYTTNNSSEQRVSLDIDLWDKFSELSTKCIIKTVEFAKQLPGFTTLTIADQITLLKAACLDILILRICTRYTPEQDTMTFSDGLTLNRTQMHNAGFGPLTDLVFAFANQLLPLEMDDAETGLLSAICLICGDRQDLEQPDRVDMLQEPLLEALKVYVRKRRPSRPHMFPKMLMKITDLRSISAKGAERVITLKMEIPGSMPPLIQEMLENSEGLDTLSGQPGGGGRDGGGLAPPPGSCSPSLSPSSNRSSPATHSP
Sequence of Aryl hydrocarbon receptor (Homo sapiens) (P35869 whole entry, looked up): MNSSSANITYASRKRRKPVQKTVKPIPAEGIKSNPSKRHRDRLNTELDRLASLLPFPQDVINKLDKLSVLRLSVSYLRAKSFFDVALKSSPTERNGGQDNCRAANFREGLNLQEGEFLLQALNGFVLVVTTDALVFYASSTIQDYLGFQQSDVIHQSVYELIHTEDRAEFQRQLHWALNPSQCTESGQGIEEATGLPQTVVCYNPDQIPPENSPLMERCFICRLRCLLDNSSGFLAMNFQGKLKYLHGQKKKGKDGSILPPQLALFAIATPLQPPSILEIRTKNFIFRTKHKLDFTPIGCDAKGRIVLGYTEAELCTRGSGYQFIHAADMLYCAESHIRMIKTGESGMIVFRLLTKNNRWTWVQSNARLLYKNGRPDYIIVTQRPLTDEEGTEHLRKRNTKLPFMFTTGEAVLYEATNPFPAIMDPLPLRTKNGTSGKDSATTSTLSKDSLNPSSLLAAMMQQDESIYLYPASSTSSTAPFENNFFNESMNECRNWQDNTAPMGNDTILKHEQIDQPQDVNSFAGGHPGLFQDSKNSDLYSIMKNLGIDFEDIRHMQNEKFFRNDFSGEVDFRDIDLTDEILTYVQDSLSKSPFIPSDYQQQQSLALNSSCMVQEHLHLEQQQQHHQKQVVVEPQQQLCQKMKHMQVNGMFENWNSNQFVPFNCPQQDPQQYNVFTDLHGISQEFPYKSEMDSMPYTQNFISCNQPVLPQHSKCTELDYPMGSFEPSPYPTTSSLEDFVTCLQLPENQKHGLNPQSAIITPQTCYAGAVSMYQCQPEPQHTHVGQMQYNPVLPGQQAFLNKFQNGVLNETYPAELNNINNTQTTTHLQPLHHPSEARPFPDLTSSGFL
Sequence of CCAAT/enhancer-binding protein beta (Homo sapiens) (P17676 whole entry, looked up): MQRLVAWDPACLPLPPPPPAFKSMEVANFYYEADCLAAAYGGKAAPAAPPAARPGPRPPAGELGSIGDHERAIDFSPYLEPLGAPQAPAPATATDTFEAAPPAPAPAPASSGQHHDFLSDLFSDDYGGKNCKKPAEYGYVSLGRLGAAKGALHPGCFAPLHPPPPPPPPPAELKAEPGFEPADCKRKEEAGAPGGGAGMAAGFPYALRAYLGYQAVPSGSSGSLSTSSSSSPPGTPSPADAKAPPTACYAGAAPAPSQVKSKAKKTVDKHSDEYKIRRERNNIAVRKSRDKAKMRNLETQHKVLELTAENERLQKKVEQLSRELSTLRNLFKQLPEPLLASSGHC
Sequence of Transcription factor E2F1 (Homo sapiens) (Q01094 whole entry, looked up): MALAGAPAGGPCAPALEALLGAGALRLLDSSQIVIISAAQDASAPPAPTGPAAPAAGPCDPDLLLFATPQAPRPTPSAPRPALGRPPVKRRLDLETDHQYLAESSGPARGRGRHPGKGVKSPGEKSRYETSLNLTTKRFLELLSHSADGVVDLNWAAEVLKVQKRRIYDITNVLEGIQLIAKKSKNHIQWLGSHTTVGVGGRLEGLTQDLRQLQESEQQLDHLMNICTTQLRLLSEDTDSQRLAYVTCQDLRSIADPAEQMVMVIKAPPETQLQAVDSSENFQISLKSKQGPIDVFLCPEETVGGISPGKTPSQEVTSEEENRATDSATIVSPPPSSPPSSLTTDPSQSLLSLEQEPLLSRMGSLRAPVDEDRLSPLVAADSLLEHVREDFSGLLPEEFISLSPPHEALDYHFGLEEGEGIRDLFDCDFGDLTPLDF

Cc1nn(-c2cc(NS(C)(=O)=O)c(Cl)cc2Cl)c(=O)n1C(F)F
inactive: [1] | [2] | [3] | [4] | [5] | [6] | [7] | [8] | [9] | [10] | [11] | [12] | [13] | [14] | [15] | [16] | [17]

Nc1nc(N)nc(NC2CC2)n1
inactive: [1] | [2] | [3] | [5] | [6] | [7] | [8] | [9] | [10] | [11] | [12] | [18] | [13] | [14] | [15] | [16] | [17] | [19]

CC(C)=CC1C(C(=O)OCN2C(=O)C3=C(CCCC3)C2=O)C1(C)C (stereo not drawn)
inactive: [1] | [2] | [3] | [4] | [6] | [7] | [8] | [10] | [14] | [16] | [20]
active: [5] 99.3 µM | [11] 38.4 µM | [12] 10.9 µM | [13] 73.6 µM | [15] 71.2 µM | [17] 50 µM

Nc1c(Cl)cc([N+](=O)[O-])cc1Cl
inactive: [1] | [2] | [3] | [4] | [5] | [6] | [7] | [10] | [13] | [14] | [16] | [19]
active: [11] 35.1 µM | [12] 73.8 µM | [18] 50 µM | [15] 75.2 µM | [17] 36.1 µM

CC(C)[C@H](C(=O)O[C@H](C#N)c1cccc(Oc2ccccc2)c1)c1ccc(Cl)cc1
inactive: [1] | [2] | [3] | [4] | [5] | [6] | [7] | [8] | [9] | [10] | [11] | [12] | [18] | [14] | [15] | [16] | [17]
active: [13] 13.9 µM

CNC(=O)ON=C(SC)C(=O)N(C)C
active: [9] 87.8 µM | [11] 17.4 µM | [15] 50 µM
inactive: [1] | [2] | [3] | [4] | [5] | [6] | [7] | [8] | [10] | [12] | [13] | [14] | [16] | [17] | [19]

S=C1NCCN1
inactive: [1] | [2] | [3] | [4] | [5] | [6] | [7] | [8] | [10] | [11] | [12] | [18] | [13] | [14] | [15] | [16] | [17] | [19]
